From PubChem BioAssay (NCI)
About 83,000 compounds went through this panel and 20% of them were active in at least one assay; those are over-represented in the sample as a whole.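 Testing used 96-well plates and a 48-hour single-concentration exposure. Example: -40 means 40% of the starting cells died.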 Calls of active or inactive are those of the source. The calls were made as follows: active = growth percent below 10; inactive = the rest.

Tests used:
Test in all cases: NCI-60 one-dose screen, 48 h (100 = growth as untreated, 0 = no growth, -100 = all killed)
Conditions in all cases: 10 µM
NCI-H23 lung = test system: NCI-H23 lung
NCI-H226 lung = test system: NCI-H226 lung
NCI-H322M lung = test system: NCI-H322M lung
NCI-H460 lung = test system: NCI-H460 lung
HOP-92 NSCLC = test system: HOP-92 NSCLC
NCI-H522 lung = test system: NCI-H522 lung
A549/ATCC NSCLC = test system: A549/ATCC NSCLC
786-0 renal = test system: 786-0 renal
COLO 205 colon = test system: COLO 205 colon
DU-145 prostate = test system: DU-145 prostate
K-562 leukemia = test system: K-562 leukemia
MALME-3M melanoma = test system: MALME-3M melanoma
MDA-MB-231 breast = test system: MDA-MB-231 breast
RXF 393 renal = test system: RXF 393 renal
SF-268 CNS = test system: SF-268 CNS
SF-295 CNS = test system: SF-295 CNS
SF-539 CNS = test system: SF-539 CNS
UACC-257 melanoma = test system: UACC-257 melanoma
M14 melanoma = test system: M14 melanoma
HOP-62 NSCLC = test system: HOP-62 NSCLC

Measured: growth

Cc1cccc(NC(=O)CSc2nc3ccc(F)cc3c(=O)n2-c2ccc(Cl)cc2)c1C
inactive: NCI-H23 lung 63% | NCI-H226 lung 21.5% | NCI-H322M lung 81.6% | NCI-H460 lung 57.9% | HOP-92 NSCLC 26.9% | NCI-H522 lung 77% | A549/ATCC NSCLC 72.5% | 786-0 renal 34.7% | COLO 205 colon 94.7% | DU-145 prostate 69.6% | K-562 leukemia 84.3% | MALME-3M melanoma 65.5% | MDA-MB-231 breast 51.8% | RXF 393 renal 18.8% | SF-268 CNS 59.1% | SF-295 CNS 57.5% | SF-539 CNS 25.7% | UACC-257 melanoma 87.7% | M14 melanoma 74%

CCC(C)S(=O)(=O)c1oc(-c2ccc(C)cc2)nc1S(=O)(=O)c1ccccc1 (stereo not given)
active: NCI-H23 lung -86.8% | NCI-H226 lung -10.3% | NCI-H460 lung -13.9% | HOP-92 NSCLC -74.6% | NCI-H522 lung -98.7% | 786-0 renal -48.8% | COLO 205 colon -85.5% | DU-145 prostate -89.6% | MALME-3M melanoma -96.4% | MDA-MB-231 breast -88.1% | RXF 393 renal -98% | SF-268 CNS -49.1% | SF-539 CNS -100% | UACC-257 melanoma -89.5% | M14 melanoma -42%
inactive: NCI-H322M lung 65.1% | A549/ATCC NSCLC 35.9% | SF-295 CNS 46.9%

Cc1cc(C)nc(/N=C(\N)Nc2ccc(S(=O)(=O)Nc3nc(C)cc(C)n3)cc2)n1
inactive: NCI-H23 lung 104% | NCI-H226 lung 102% | NCI-H322M lung 106% | NCI-H460 lung 116% | HOP-92 NSCLC 117% | NCI-H522 lung 98.4% | A549/ATCC NSCLC 106% | 786-0 renal 111% | COLO 205 colon 120% | DU-145 prostate 116% | K-562 leukemia 102% | MALME-3M melanoma 110% | MDA-MB-231 breast 105% | SF-268 CNS 106% | SF-295 CNS 98% | SF-539 CNS 102% | UACC-257 melanoma 108% | M14 melanoma 111%

O=C1Nc2ccc(Cl)cc2/C1=C/c1ccc(OCc2ccccn2)cc1
inactive: NCI-H23 lung 62.2% | NCI-H322M lung 64.2% | NCI-H460 lung 16% | HOP-92 NSCLC 72.1% | NCI-H522 lung 66% | A549/ATCC NSCLC 64.4% | 786-0 renal 25.7% | COLO 205 colon 89.1% | DU-145 prostate 87.8% | K-562 leukemia 51% | MALME-3M melanoma 38.5% | MDA-MB-231 breast 21.7% | SF-268 CNS 79.3% | SF-295 CNS 84.5% | SF-539 CNS 73.5% | UACC-257 melanoma 118% | M14 melanoma 89.9%
active: NCI-H226 lung 1.26%

Cc1ccc(/C=C(\C#N)n2nnc3c(F)cccc32)cc1
active: NCI-H460 lung 3.45% | HOP-92 NSCLC -4.81% | NCI-H522 lung 1.65% | A549/ATCC NSCLC -3% | COLO 205 colon -70.6% | MDA-MB-231 breast -18.1% | RXF 393 renal -4.78% | SF-539 CNS -27.9%
inactive: NCI-H23 lung 14.7% | NCI-H226 lung 16.8% | NCI-H322M lung 10.1% | 786-0 renal 38.5% | DU-145 prostate 13.9% | MALME-3M melanoma 34.7% | SF-268 CNS 24.3% | SF-295 CNS 16% | UACC-257 melanoma 38.6% | M14 melanoma 36.6%

COC[C@@H](CC(C)C)N=C1NC(=O)/C(=C/c2ccc3ncsc3c2)N1
inactive: A549/ATCC NSCLC 13.5% | 786-0 renal 23.5% | DU-145 prostate 15.7% | K-562 leukemia 11.8% | SF-268 CNS 16% | SF-295 CNS 23.2% | UACC-257 melanoma 16.2% | M14 melanoma 42.3%
active: NCI-H23 lung -10.5% | NCI-H226 lung -1.9% | HOP-62 NSCLC 3.81% | NCI-H460 lung 7.24% | HOP-92 NSCLC 3.44% | NCI-H522 lung -3.68% | COLO 205 colon -11.8% | MALME-3M melanoma 8.01% | MDA-MB-231 breast 9.26% | RXF 393 renal -36.9% | SF-539 CNS -20.5%

CN(CCF)c1ccc(/C=C/C(=O)c2ccc(N)cc2O)cc1
inactive: NCI-H23 lung 93.2% | NCI-H226 lung 93.8% | NCI-H322M lung 78.8% | NCI-H460 lung 71.9% | HOP-92 NSCLC 94% | NCI-H522 lung 67.5% | A549/ATCC NSCLC 68.8% | 786-0 renal 90.5% | COLO 205 colon 111% | DU-145 prostate 69.6% | K-562 leukemia 51.4% | MALME-3M melanoma 102% | MDA-MB-231 breast 95.7% | RXF 393 renal 82.8% | SF-268 CNS 93.7% | SF-295 CNS 80.4% | SF-539 CNS 83.5% | UACC-257 melanoma 96.6% | M14 melanoma 107%

O=c1oc2ccc(-c3ccc(F)cc3F)cc2c(=O)n1-c1ccc(Cl)c(C(F)(F)F)c1
active: NCI-H23 lung -42.7% | NCI-H226 lung -18.8% | NCI-H322M lung -2.17% | NCI-H460 lung 8.48% | HOP-92 NSCLC -19.4% | NCI-H522 lung -12.6% | 786-0 renal 7.66% | COLO 205 colon -81.3% | MALME-3M melanoma -26.7% | MDA-MB-231 breast -19.8% | RXF 393 renal -14.3% | SF-295 CNS -74% | SF-539 CNS -7.49% | UACC-257 melanoma -5.73%
inactive: A549/ATCC NSCLC 15% | DU-145 prostate 14.2% | K-562 leukemia 10.1% | SF-268 CNS 12% | M14 melanoma 21.5%

O=C(Nc1ccc(OCC(=O)c2ccccc2)cc1)Nc1ccc(Cl)c(C(F)(F)F)c1
inactive: NCI-H23 lung 25.4% | NCI-H322M lung 28% | A549/ATCC NSCLC 25.4% | 786-0 renal 21% | DU-145 prostate 49.2% | MALME-3M melanoma 10.4% | MDA-MB-231 breast 16.8% | SF-268 CNS 18.9% | SF-295 CNS 13.2% | SF-539 CNS 12.1% | M14 melanoma 17.5%
active: NCI-H226 lung 8.87% | HOP-92 NSCLC -14.5% | NCI-H522 lung -31.7% | COLO 205 colon -3.64% | RXF 393 renal -36.7% | UACC-257 melanoma 7.84%

COc1cc(/C=C/C(=O)c2ccc(C(F)(F)F)cc2)ccc1Oc1nc(Nc2ccc(F)cc2)nc(N(C)C)n1
inactive: NCI-H23 lung 64.6% | NCI-H226 lung 71.7% | NCI-H322M lung 82.8% | NCI-H460 lung 82.7% | HOP-92 NSCLC 81.5% | NCI-H522 lung 76.7% | A549/ATCC NSCLC 78.7% | 786-0 renal 71.8% | COLO 205 colon 134% | DU-145 prostate 82.9% | K-562 leukemia 48.2% | MALME-3M melanoma 87.7% | MDA-MB-231 breast 85.6% | SF-268 CNS 65.5% | SF-295 CNS 64.1% | SF-539 CNS 93.8% | UACC-257 melanoma 75.1% | M14 melanoma 72.8%

CC1=N/C(=C\c2ccc(N(C)C)cc2)C(=O)N1CCc1ccc(S(N)(=O)=O)cc1
inactive: NCI-H23 lung 98.5% | NCI-H226 lung 98.3% | NCI-H322M lung 107% | NCI-H460 lung 107% | HOP-92 NSCLC 96.5% | NCI-H522 lung 87.2% | A549/ATCC NSCLC 93.2% | 786-0 renal 101% | COLO 205 colon 113% | DU-145 prostate 112% | K-562 leukemia 90.6% | MALME-3M melanoma 93.4% | MDA-MB-231 breast 96.4% | RXF 393 renal 88.9% | SF-268 CNS 102% | SF-295 CNS 99.7% | SF-539 CNS 98% | UACC-257 melanoma 87.1% | M14 melanoma 97.3%

CC(=O)NCC1=C(C)C=C2C(=O)[C@](C)(O)C3(CC3)C(C)=C21
active: NCI-H23 lung -76.6% | NCI-H226 lung -72.2% | NCI-H322M lung -30% | NCI-H460 lung 4.33% | HOP-92 NSCLC -14.1% | NCI-H522 lung -64.8% | A549/ATCC NSCLC -50.3% | 786-0 renal -40.8% | COLO 205 colon -81.4% | DU-145 prostate -10.7% | MALME-3M melanoma -96.3% | MDA-MB-231 breast -61.5% | RXF 393 renal -74.7% | SF-295 CNS -14.5% | SF-539 CNS -71.1% | UACC-257 melanoma -62% | M14 melanoma -69.1%
inactive: SF-268 CNS 18.3%
